D3 antag: D3 dopamine receptor (human) antagonism. 2.5% of 360,000 active. D3R cells, DiscoveRx beta-arrestin luminescence, antagonist mode; active compounds read low. AID 652054. max response, negative = inhibition, %; in the data active means max response below about -50%; inconclusive means no clear call, values can overlap the other calls
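Cells expressing the human receptor were seeded at 1500 cells/well, incubated overnight at 37 degrees C in 5% CO2, then exposed to library compounds with dopamine controls for 90 minutes at 37 degrees C before luminescent detection.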
PTHR1 ag: agonists of human PTHR1 parathyroid hormone receptor; HEK293 GP2 PTHR1 cells, GloSensor cAMP luminescence, 1 h; Potency, µM (top dose mostly 115 µM), hits mostly activators; 0.075% of 410,000 active; further: nearly all actives have a fitted effect of over 55% in size
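HEK-293-derived GP2 cells expressing PTHR1 and a GloSensor cAMP reporter, 3,000/well, plated overnight, given luciferin plus IBMX (each 0.5 mM as added) for 1 h at 37 °C, then compound for 1 h at 37 °C. Luminescence was read after 15 min at room temperature.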
D3 ag: activates the human D3 dopamine receptor; P35462; D3R DiscoveRx beta-arrestin cells, luminescence, 90 min; max activation, %; 0.58% of 410,000 active; AID 652048; in the data active means max activation above about 30%
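Agonist-mode cell screen: cells plated at 1500/well and incubated overnight at 37 °C, then exposed to library compounds for 90 min at 37 °C. Detection reagent was added for 30–60 min at room temperature, and luminescence was read.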
MBNL1 CUG block: blocks human MBNL1 binding to CUG repeat RNA | Q9NR56 | TR-FRET MBNL1-His/biotin-(CUG)12 binding, 665/545 ratio | Potency, µM (highest dose often 57.5 µM), hits mostly inhibitors | 0.036% of 280,000 active; active means well fitted inhibition curve with a large enough effect in the signal ratio, with a control signal flat, not every such curve was filed as active; inconclusive means small, poorly fitted or top-dose-only effect, or effect the other way, or a change in a side signal; inactive means no such curve, though single readings can be large or run the other way; the % refers to the signal ratio
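TR-FRET readout: Ex 340 nm, 665/545 nm emission ratio, normalized to buffer-only (basal) and MBNL1-(CUG)12 controls. Complex of MBNL1-His with Biotin-(CUG)12, compounds 92 nM–58 uM, incubated 60 min at room temperature.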
Integrin act MD: activates integrin-mediated alleviation for muscular dystrophy; alpha7betagal myoblasts, beta-gal FDG fluorescence, 48 h; Potency, µM (series often up to 38.3 µM), usual class: activators; 0.064% of 350,000 active; AID 624291; further: nearly all actives have a fitted effect of over 60% in size
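Alpha7betagal+/- myoblasts (passage 13) were plated 16-24 hr, then exposed to compounds (1:260 dilution of DMSO stock) for 48 hours at 37C. After MPER lysis, β-galactosidase reporter activity was read as FDG fluorescence (ex 480/em 540) after 30 minutes.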
CBFb-RUNX1 inh: CBF-beta/RUNX1 interaction disruption; Q01196+Q13951; AlphaScreen CBFb-His/RUNX1-biotin binding, biochemical; Potency, µM (highest dose often 59.8 µM), actives largely listed as inhibitors; 230,000 tested, under 10 active; AID 1477
Target sequence (Q01196 whole entry, looked up): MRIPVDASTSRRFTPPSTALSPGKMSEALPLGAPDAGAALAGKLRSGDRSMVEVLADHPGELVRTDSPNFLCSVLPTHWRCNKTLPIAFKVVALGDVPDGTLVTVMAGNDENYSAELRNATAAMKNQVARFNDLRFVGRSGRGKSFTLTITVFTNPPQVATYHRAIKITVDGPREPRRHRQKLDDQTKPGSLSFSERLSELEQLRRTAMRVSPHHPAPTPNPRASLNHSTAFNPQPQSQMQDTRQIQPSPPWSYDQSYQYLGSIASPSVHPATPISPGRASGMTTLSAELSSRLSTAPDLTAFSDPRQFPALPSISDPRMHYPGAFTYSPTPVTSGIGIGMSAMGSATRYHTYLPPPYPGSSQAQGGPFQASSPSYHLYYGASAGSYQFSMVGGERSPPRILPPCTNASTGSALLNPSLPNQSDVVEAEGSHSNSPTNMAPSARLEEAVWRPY
Target sequence (Q13951 whole entry, looked up): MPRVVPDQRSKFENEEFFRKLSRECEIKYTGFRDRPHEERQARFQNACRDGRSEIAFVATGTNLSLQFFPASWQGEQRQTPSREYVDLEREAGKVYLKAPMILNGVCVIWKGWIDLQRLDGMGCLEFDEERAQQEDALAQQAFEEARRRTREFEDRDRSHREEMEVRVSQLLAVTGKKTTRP
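CBFb-His/RUNX1-biotin, 30 nM each, preincubated 20 min RT; compound 15 min RT; Ni + streptavidin beads 50 ng each, 90 min RT; AlphaScreen read.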
Of the large screens only hits and unclear results are named; the others gave an inactive call. In the library only some 2.8% were active in any assay of this set; here they are far more common. Unless noted, the call rests on the fitted dose curve; in most records, active means well fitted curve in the direction sought with a large enough effect; inconclusive means small, poorly fitted or top-dose-only effect, or another doubt; inactive means no such curve, though single readings can be large; an effect the other way counts as inactive or inconclusive.

Cc1ccc(-c2c[n+](CC(=O)Nc3ccc(C)cc3C)c3n2CCC3)cc1	D3 antag inconclusive
CC1(C)Cc2c(C#N)c(N3CCN(C(=O)c4ccco4)CC3)nc(Cc3ccccc3)c2CO1	D3 ag 30.3
C=CCNc1nc(NCCOc2ccccc2Cl)c2sc(-c3ccccc3)cc2n1	D3 antag -67, PTHR1 ag inconclusive (no result: MBNL1 CUG block, Integrin act MD, CBFb-RUNX1 inh)
COc1cccc(C(=O)NC2CC3CCCC(C2)N3S(=O)(=O)c2ccccc2)c1 (stereo not drawn)	none
CCN(CC)CCCN(Cc1cc2ccc(C)c(C)c2[nH]c1=O)C(=O)NC1CCCCC1	D3 antag -56.7
CCN1C(=O)c2ccccc2S(=O)c2ccc(C(=O)NCc3ccc(C)cc3)cc21 (stereo not drawn)	none (no result: D3 antag, MBNL1 CUG block, Integrin act MD, CBFb-RUNX1 inh)
O=S(=O)(Nc1nc2ccccc2[nH]1)c1ccccc1	D3 antag -55.1
CCN1C(=O)c2ccccc2S(=O)c2ccc(C(=O)NCCN(CC(C)C)CC(C)C)cc21 (stereo not drawn)	D3 antag -65 (no result: CBFb-RUNX1 inh)
Cc1nc2ncnn2c(C)c1Cc1ccc(Cl)cc1F	none
COc1ccc(/C=N/Nc2cc(C)nc(N3CCOCC3)n2)cc1OC	none
Nc1nc2c(c(=O)[nH]1)N(C=O)C(CNc1ccc(C(=O)N[C@@H](CCC(=O)O)C(=O)O)cc1)CN2 (stereo partly drawn)	none (no result: D3 antag, PTHR1 ag, MBNL1 CUG block, Integrin act MD, CBFb-RUNX1 inh)
Cc1c(C(=O)Nc2cc(F)ccc2F)sc2nc3n(c(=O)c12)CCCCC3	none (no result: CBFb-RUNX1 inh)
CC(C)Nc1nc(-c2ccccc2F)c2sc(-c3ccccc3)cc2n1	none (no result: MBNL1 CUG block, Integrin act MD, CBFb-RUNX1 inh)
COc1cc(CN2CCCCCC2)cc(OC)c1OC	D3 antag inconclusive (no result: CBFb-RUNX1 inh)
CCN(CC)CCCNC(=O)C(C)n1nc(C)n2c(cc3occc32)c1=O (stereo not drawn)	none (no result: D3 antag, MBNL1 CUG block, Integrin act MD, CBFb-RUNX1 inh)
OC1(c2ccc(Cl)cc2)CCN(Cc2cn[nH]c2-c2ccc(F)cc2)CC1	D3 antag -98 (no result: MBNL1 CUG block)
CC(=O)CSc1nsc(SCC(C)=O)c1C#N	D3 antag -69, MBNL1 CUG block inconclusive
CC(NC(=O)NC1CCCCC1)C(c1cccs1)N1CCN(c2ccccc2)CC1 (stereo not drawn)	D3 antag -55
CCCN1CCc2nc(N3CCN(CC)CC3)ncc2C1	none (no result: D3 antag, MBNL1 CUG block, Integrin act MD, CBFb-RUNX1 inh)
C=CCNCCCCOc1ccccc1-c1ccccc1	D3 antag -92.7, Integrin act MD inconclusive
Cc1ccc(C2=NOC(C)(c3sc(-c4ccc(Cl)cc4)nc3C)C2)cc1 (stereo not drawn)	none (no result: MBNL1 CUG block, CBFb-RUNX1 inh)
O=C(c1ccccc1)N1CCN(Cc2c[nH]c3ccccc23)CC1	D3 antag -85
COc1cccc(-c2cc3nc4c(c(N5CCC6(CC5)OCCO6)n3n2)CCC4)c1	none
CC(C)C[C@H](NC(=O)c1nc[nH]c1C(=O)N[C@@H](CC(C)C)C(=O)OC(C)(C)C)C(=O)OC(C)(C)C	D3 antag -55
Cc1cccc(N2CCN(C(=O)c3ccnn3C)CC2)c1C	none (no result: CBFb-RUNX1 inh)
Fc1ccc(-n2cc(CNCCc3ccncc3)c(-c3ccccc3Cl)n2)cc1	none
Cc1[nH]c(C)c(S(=O)(=O)Nc2cccc(Cl)c2C)c1C(=O)N1CCCC1	D3 antag -65 (no result: CBFb-RUNX1 inh)
Clc1cccc(OCCn2cncn2)c1Cl	D3 antag inconclusive
C=CCNc1nc(NCCOC)c2sc(-c3ccccc3)cc2n1	none (no result: MBNL1 CUG block, Integrin act MD, CBFb-RUNX1 inh)
CC1CC(C)CN(CCOc2cccc(Cl)c2Cl)C1 (stereo not drawn)	D3 antag -71
CC(C)(C)OC(=O)NCc1ccc(CNC(=O)c2nc[nH]c2C(=O)N2CCN(C(=O)OC(C)(C)C)CC2)cc1	D3 ag 43 (no result: MBNL1 CUG block, CBFb-RUNX1 inh)
Cc1cnc(CN(C)C(=O)c2ccc3oc(Cc4ccccc4)nc3c2)[nH]1	none (no result: CBFb-RUNX1 inh)
